Bioassay records: PubChem, National Center for Advancing Translational Sciences (NCATS)
ALDH1A1 block = blocks purified human ALDH1A1 activity; Potency, µM (doses to about 75.3 µM), most hits filed as inhibitors; 7.3% of 220,000 active; P00352; Purified ALDH1A1, NADH fluorescence, propionaldehyde substrate
Target sequence (P00352 whole entry, looked up): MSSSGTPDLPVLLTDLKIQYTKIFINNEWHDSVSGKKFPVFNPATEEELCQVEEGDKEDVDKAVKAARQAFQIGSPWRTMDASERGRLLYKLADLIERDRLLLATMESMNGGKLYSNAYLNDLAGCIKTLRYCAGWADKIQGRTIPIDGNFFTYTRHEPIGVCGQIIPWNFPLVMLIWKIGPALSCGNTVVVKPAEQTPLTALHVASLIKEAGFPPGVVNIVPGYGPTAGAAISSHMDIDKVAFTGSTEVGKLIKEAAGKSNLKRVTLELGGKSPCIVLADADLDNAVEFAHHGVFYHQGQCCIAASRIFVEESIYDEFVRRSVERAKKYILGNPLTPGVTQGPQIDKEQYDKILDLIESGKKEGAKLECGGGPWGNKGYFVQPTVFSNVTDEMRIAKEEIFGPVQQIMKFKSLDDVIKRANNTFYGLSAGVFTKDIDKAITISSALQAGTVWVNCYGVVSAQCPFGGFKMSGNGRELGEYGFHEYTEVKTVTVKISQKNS
PNC inhibitor = perinucleolar compartment assembly inhibition; PC3M PTB-GFP, PNC prevalence imaging, 16 h; hits give low values; activity change (PNC), negative = inhibition, % at 10 µM; 3.1% of 140,000 active;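 active = readout at or below -70, meaning at least 70% loss of cells showing the perinucleolar compartment, a nuclear body marking cancer cells; inconclusive = readout between -30 and a set limit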
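PC3M cells stably expressing PTB-GFP, 750–1000 cells/well, treated 16 h at 37 °C with compound (23 nl of library stock), in duplicate. After paraformaldehyde fixation and Hoechst stain, imaged at 20x; PNC prevalence scored by image analysis.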
HPGD inh = inhibitors of human 15-hydroxyprostaglandin dehydrogenase (HPGD). P15428. purified HPGD, NADH fluorescence kinetic, PGE2 substrate. Potency, µM, most hits filed as inhibitors. 4.3% of 150,000 active. AID 894
Target sequence (P15428 whole entry, looked up): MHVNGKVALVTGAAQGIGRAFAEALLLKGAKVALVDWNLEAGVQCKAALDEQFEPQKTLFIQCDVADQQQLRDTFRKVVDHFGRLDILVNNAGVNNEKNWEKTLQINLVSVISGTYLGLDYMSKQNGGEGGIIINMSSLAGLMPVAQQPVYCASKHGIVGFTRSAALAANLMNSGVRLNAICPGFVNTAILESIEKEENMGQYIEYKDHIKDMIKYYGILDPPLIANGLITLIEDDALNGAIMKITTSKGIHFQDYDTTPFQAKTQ
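20 nM HPGD preincubated 15 min at room temperature with compound in 50 mM Tris-HCl pH 8, 0.01% Tween 20. Started with 1 mM NAD+ and 30 uM prostaglandin E2; NADH fluorescence (360/450 nm) read 5 times over 30-s intervals, last minus first.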
Large screens that a line does not name were inactive. Most compounds without a hit are left out; they make up all but 11% or so of the library. Unless noted, calls follow the shape of the dose curve; as a rule, active = well fitted inhibition curve with a large enough effect (not every such curve was filed as active); inconclusive = small, poorly fitted or top-dose-only effect, or another doubt; inactive = no such curve, though single readings can be large or run the other way.

Cc1nc(CCNC(=O)Cc2ccc(Cl)cc2)cs1	PNC inhibitor -89.9
COc1ccc(N2CCN(CC(=O)Nc3ccc(SC(F)F)cc3)CC2)cc1	none
Cc1nn(-c2ccccc2)c(C)c1/C=N/NC(=O)c1cc(-c2cccc3ccccc23)n[nH]1	none
NC(=O)C1C(c2ccccc2)=C1c1ccccc1	PNC inhibitor -126.5
COc1ccc(C2N(C(=O)N3CCOCC3)CCN2S(=O)(=O)c2ccc(C)cc2)cc1 (stereo not drawn)	PNC inhibitor inconclusive
O=C(Cc1ccc(Cl)cc1)NCc1ccccc1Cl	none (no result: PNC inhibitor, HPGD inh)
COCC(C)n1c(C)cc(C(=O)COC(=O)c2ccc(N3CCCC3=O)cc2)c1C (stereo not drawn)	ALDH1A1 block 25µM
O=C1NN(c2ccc(Cl)c(Cl)c2)C(=O)/C1=C/c1cccc(OC(=O)c2cccs2)c1	ALDH1A1 block inconclusive, HPGD inh 10µM
Cc1ccc(N2CCN(C(=O)c3ccccc3)CC2)c(C)c1	none
Clc1cccc(-c2ccc(CNCCCN3CCOCC3)o2)c1	ALDH1A1 block 28.2µM (no result: PNC inhibitor, HPGD inh)
COC(=O)C1=C(C)NC(C)=C(C(=O)OCCNCc2ccccc2)C1c1cccc([N+](=O)[O-])c1 (stereo not drawn)	none (no result: PNC inhibitor)
CCc1ccc(C(=O)CSc2n[nH]c(-c3ccncc3)n2)cc1	ALDH1A1 block inconclusive, HPGD inh 11µM
CN1CCN(C(=O)CN(c2cccc(Cl)c2)S(=O)(=O)c2ccccc2)CC1	none
O=C(CC1CCCCC1)NCc1cn2ccsc2n1	HPGD inh 22µM
COC(=O)Cc1ccc(O)c(N)c1	ALDH1A1 block 28µM (no result: PNC inhibitor, HPGD inh)
CCOC(=O)c1ccc(NC(=O)c2c(C)[nH]c(C(=O)OCC)c2C)cc1	none
N#CC1=C(Nc2ccccc2)SC=C(c2ccc(Cl)c(Cl)c2)N=C1N1CCOCC1	ALDH1A1 block inconclusive
Cc1ccc2nc(C)c(C(=O)N/N=C/c3ccccc3[N+](=O)[O-])cc2c1	none
O=C(O)CNC(=O)C1COc2ccccc2O1 (stereo not drawn)	none
CC(C)NC(=O)N1CCC2(CC1)CCN(C(=O)c1cnccn1)CC2	none (no result: PNC inhibitor)
O=C(NC1CCCCC1)c1ccc(Cn2cc(Cl)cn2)cc1	none
CCC(C)(C)C1CCC(=NNS(=O)(=O)c2ccc(C)c([N+](=O)[O-])c2)CC1 (stereo not drawn)	ALDH1A1 block 7.9µM, PNC inhibitor inconclusive
O=C(Cn1cnc2cc(Cl)ccc2c1=O)Nc1ccc2c(c1)OCO2	ALDH1A1 block inconclusive
COCc1cc(C)nc(N2CCNCC2)c1C#N	ALDH1A1 block inconclusive, HPGD inh inconclusive
CCNC(=S)N1CCN(c2ccc([N+](=O)[O-])cc2)CC1	ALDH1A1 block 3.2µM
Cc1ccc(-c2nn(-c3ccccc3)cc2C(=O)N2CCOCC2)cc1C	ALDH1A1 block 10µM (no result: PNC inhibitor, HPGD inh)
CCCC(=O)NC(=S)Nc1ccccc1C(=O)OC	ALDH1A1 block inconclusive, PNC inhibitor -108
CC(NC(=O)c1ccco1)C(c1cccs1)N1CCOCC1 (stereo not drawn)	ALDH1A1 block inconclusive
CCOC(=O)C1=C(N)Oc2ccc(Br)cc2[C@@H]1[C@@H](C#N)C(=O)OCC	ALDH1A1 block inconclusive (no result: PNC inhibitor)
CCc1ccccc1S(=O)(=O)Cc1ccc(C(=O)N2CCN(c3ccccn3)CC2)o1	ALDH1A1 block inconclusive
Cc1oc(-c2ccccc2)nc1C(=O)N1CCN(c2ccc(F)cc2)CC1	none (no result: PNC inhibitor, HPGD inh)
Cc1nc(-c2ccccc2)cc(N2CCCC2)n1	none
CCCCOc1cccc(C(=O)NNC(=S)NC2CCCCC2)c1	PNC inhibitor inconclusive
COC(=O)C(C(=O)OC)[C@@H]1c2ccccc2[C@H]2C(=C[C@@H](C)[C@H]3C(=O)N(c4ccccc4)C(=O)[C@H]32)N1C(=O)OC	ALDH1A1 block inconclusive (no result: PNC inhibitor)
O=c1nc2n(c3sc4c(c13)CCCC4)C(CBr)CS2 (stereo not drawn)	ALDH1A1 block 12.6µM, HPGD inh inconclusive
Cc1ccc(C)c(S(=O)(=O)NC(C)C(=O)Nc2ccc(-c3nc4ccccc4s3)cc2)c1 (stereo not drawn)	ALDH1A1 block inconclusive, HPGD inh inconclusive
CN(C)S(=O)(=O)c1ccc(Nc2nc(C3CC3)nc3c2nnn3Cc2ccccc2Cl)cc1	ALDH1A1 block inconclusive, HPGD inh inconclusive
COc1ccc(NC(=O)CSc2nnc(Cc3cccn3C)n2-c2ccc(F)cc2)cc1	ALDH1A1 block inconclusive
CCOC(=O)COc1ccc(/C=C2\NC(=S)N(CC)C2=O)cc1	ALDH1A1 block inconclusive, PNC inhibitor inconclusive
CCOc1ccc(S(=O)(=O)Nc2cc(OC)ccc2OC)cc1	PNC inhibitor inconclusive
O=c1c2ccccc2nc2n1C(CBr)CS2 (stereo not drawn)	none (no result: PNC inhibitor, HPGD inh)
O=C(CSc1nncn1-c1ccccc1)NC1CCCCC1	none (no result: PNC inhibitor, HPGD inh)
O=C(CSc1nnc(C2CC2)n1Cc1ccccc1)N1CCN(S(=O)(=O)c2ccccc2)CC1	none
O=C(Cc1ccc(Cl)c(Cl)c1)OCCN1CCCC1	ALDH1A1 block inconclusive (no result: PNC inhibitor)
O=C(NCc1ccco1)c1ccc(Cl)s1	none (no result: PNC inhibitor, HPGD inh)
CCn1c(C)nc2cc(C(=O)N/N=C/c3cccc(OC)c3O)ccc21	none (no result: PNC inhibitor, HPGD inh)
Cc1ccc(N(CCCCN2C(=O)c3ccccc3C2=O)C(=O)c2cccs2)cc1	ALDH1A1 block inconclusive
COc1ccc(-n2c(Cc3cccn3C)nnc2SCC(=O)Nc2ccc(F)cc2F)cc1	ALDH1A1 block 10µM
N#CC1=C2SCN(c3ccc(F)cc3)CN2C(=O)CC1c1cccc(F)c1 (stereo not drawn)	ALDH1A1 block 1.9µM, HPGD inh 5.6µM
O=C(NCc1ccc(Cl)cc1)c1ccc(N2CCCC2=O)cc1	none (no result: PNC inhibitor, HPGD inh)
O=C(C[n+]1ccc(C(=O)NCc2ccccc2)cc1)c1ccc2c(c1)OCCO2	ALDH1A1 block 3.5µM (no result: PNC inhibitor, HPGD inh)
CC1CCCN(C(=O)C2CCN(CC3CC=CCC3)CC2)C1 (stereo not drawn)	ALDH1A1 block inconclusive, PNC inhibitor -100
CN(C)c1ccc(/C=N/n2c(COc3ccccc3)n[nH]c2=S)cc1	ALDH1A1 block 25µM, HPGD inh 13µM
COc1ccc(-n2c(SCC(=O)Nc3nccs3)nnc2-c2ccccc2)cc1	none
N#C/C(=C\c1cn(-c2ccccc2)nc1-c1cc2ccccc2o1)c1nc2ccccc2[nH]1	ALDH1A1 block inconclusive
O=C(CSc1nnc(NC(=O)Cc2ccccc2)s1)NCC1CCCO1 (stereo not drawn)	none (no result: PNC inhibitor, HPGD inh)
CCCCn1nc2cc(C(=O)NCc3ccc(OC(F)(F)F)cc3)ccc2c1OC	ALDH1A1 block inconclusive, HPGD inh inconclusive
COc1ccc(-n2nnnc2SCC(=O)Nc2ccc3c(c2)OCCO3)c(OC)c1	ALDH1A1 block 7.1µM
Cc1ccc(S(=O)(=O)N(CC(=O)NCCSc2ccccn2)c2cc(C)cc(C)c2)cc1	none
CNc1cccc2c1C(=O)c1ccccc1C2=O	none
CN(C)c1ccc(C2CC(c3ccccc3)=Nc3nc(-c4ccccc4)cn32)cc1 (stereo not drawn)	ALDH1A1 block inconclusive
COCCNCC(=O)C12CC3CC(CC(C3)C1)C2	ALDH1A1 block 10µM
O=C(Cn1nnc(-c2ccccc2)n1)N/N=C/c1cc([N+](=O)[O-])c(Cl)cc1Cl	none
O=C(NCCOc1ccccc1)c1ncn[nH]1	none
COc1cccc(Nc2ncccc2C(=O)Nc2ccccc2)c1	PNC inhibitor -80
O=C(c1ccc(Cl)cc1)c1c[nH]c(C(=O)NNc2ccccc2)c1	ALDH1A1 block 20µM (no result: PNC inhibitor, HPGD inh)
COCCNS(=O)(=O)c1ccccc1	none
CCCCNS(=O)(=O)c1cccc(S(=O)(=O)N2CCCC2)c1	ALDH1A1 block 14.1µM
CCN1C(=O)C(CC(=O)Nc2ccc(Br)cc2)N(CCCc2ccccc2)C1=S (stereo not drawn)	ALDH1A1 block 12.6µM
C(=N\Nc1nc(N2CCCCC2)nc(N2CCCCC2)n1)/c1c[nH]c2ccccc12	none (no result: PNC inhibitor, HPGD inh)
COc1ccc(Cl)cc1NC(=S)NCCO	none (no result: PNC inhibitor, HPGD inh)
CCOc1ccc(/C=C(\C(=O)O)c2ccc(S(=O)(=O)N3CCOCC3)s2)cc1OC	none
OCCN1CCN(c2cc(-c3ccccc3)c3ccccc3n2)CC1	ALDH1A1 block inconclusive
